# For some assays here: Measured potencies and affinities stand elsewhere. Calls of active or inactive are those of the source.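 Rule for the calls, unless noted: active = fluorescence ratio normalized to control raised more than 50% in primary screen plus both repeat runs; inactive = the rest.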
# Key:
# [1] = system: TRPC4 beta (transient receptor potential cation channel C4), mouse; experiment: TRPC4 cation channel opening, retest – cell-based, Fluo4 calcium, HEK293 TRPC4beta/mu-opioid, duplicates, 10 µM, confirmation (AID 2426); conditions: Fluo4 calcium fluorescence, at 10 µM; active compounds read high;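 for activation: percent rise of integrated ratio over buffer wells lacking compound which define 0%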
# [2] = system: transient receptor potential cation channel C4 beta (TRPC4), mouse; experiment: TRPC4 cation channel opening, second retest – cell-based, second round, Fluo4, HEK293 TRPC4beta/mu-opioid, 1 µM, confirmation (AID 2461;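 active = primary screen active and over 50% activation in each of two duplicate runs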); conditions: Fluo4 calcium fluorescence, at 1 µM; active compounds read high
# [3] = system: TRPC4 (transient receptor potential cation channel C4 beta), mouse; experiment: potentiation of DAMGO EC20 TRPC4 response – cell-based, second round, Fluo-4, HEK293 TRPC4beta/mu-opioid, 1 µM, confirmation (AID 2554;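 active = primary screen hit whose fluorescence ratio, in both repeats, exceeds the weak agonist control mean by 3 SD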); conditions: DAMGO EC20, Fluo-4 calcium flux, at 1 µM; active compounds read high
# [4] = system: TRPC4 beta (transient receptor potential cation channel C4), mouse; experiment: potentiation of DAMGO EC20 TRPC4 response – cell-based, Fluo-4, HEK293 TRPC4beta/mu-opioid, confirmation (AID 2555;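 active = primary screen hit whose calcium fluorescence ratio, in both repeats, exceeds the weak agonist control mean by 3 SD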); conditions: DAMGO EC20, Fluo-4 calcium flux, at 10 µM; active compounds read high
# [5] = target: Short transient receptor potential channel 4 (Mus musculus) (UniProt Q9QUQ5); experiment: blockers of DAMGO-evoked TRPC4 calcium flux – cell-based, Fluo4, HEK293 TRPC4beta/mu-opioid, confirmation (AID 2636;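 active = calcium signal cut by more than 3 SD below the full-agonist control yet still positive, in both repeats and the earlier primary screen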); conditions: at 10 µM; active compounds read high
# [6] = target: Short transient receptor potential channel 4 (Mus musculus) (UniProt Q9QUQ5); experiment: blockers of DAMGO-evoked TRPC4 calcium flux – cell-based, second round, Fluo4, HEK293 TRPC4beta/mu-opioid, 1 µM, confirmation (AID 2637;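 active = calcium signal ratio cut to more than 3 SD under the fully stimulated control mean yet still positive, in both repeats and the primary screen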); conditions: at 1 µM; active compounds read high
# [7] = target: Short transient receptor potential channel 4 (Mus musculus) (UniProt Q9QUQ5); experiment: calcium entry via TRPC4 opening agents – cell-based, HEK293 TRPC4/mu-opioid, Fluo-4 calcium, dose response (AID 434937;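 active = primary screen activator hit with a dose response curve and TRPC4 channel activation at any tested dose; inactive = no activation, no dose response, or not a primary hit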)
# [8] = target: Short transient receptor potential channel 4 (Mus musculus) (UniProt Q9QUQ5); experiment: potentiation of DAMGO-evoked TRPC4 calcium signal – cell-based, HEK293 TRPC4/mu-opioid, Fluo-4 calcium, EC20 DAMGO, dose response (AID 434941;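 active = earlier screen potentiator hit that boosts the TRPC4 ion channel at some dose, with a dose response; inactive = no potentiation, no dose response, or not a prior hit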;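 note: calcium entry triggered by an EC20 dose of DAMGO at the co-expressed mu-opioid receptor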)
# [9] = target: Short transient receptor potential channel 4 (Mus musculus) (UniProt Q9QUQ5); experiment: block of DAMGO-driven TRPC4 calcium entry – cell-based, HEK293 TRPC4/mu-opioid, Fluo-4 calcium, dose response (AID 434942;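 active = primary screen inhibitor hit that blocks the TRPC4 channel at some tested dose, yielding a dose curve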)
# [10] = target: Short transient receptor potential channel 6 (Mus musculus) (UniProt Q61143); experiment: TRPC6 blockade by TRPC4 inhibitor hits – cell-based, HEK293, membrane potential dye, duplicate, selectivity assay for TRPC4 inhibitor project, confirmation (AID 434948;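 active = active in primary screen and both duplicates, each dropping signal beyond three positive-control SD with fluorescence still positive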); conditions: HEK293 TRPC6, membrane potential dye fluorescence, at 10 µM, stimulated with maximal-effect acetylcholine; active compounds read high
# [11] = target: Short transient receptor potential channel 6 (Mus musculus) (UniProt Q61143); experiment: TRPC6 opening by TRPC4 activator hits – cell-based, HEK293, membrane potential dye, duplicate, selectivity assay for TRPC4 activator project, confirmation (AID 434950;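 active = membrane potential signal rise above negative control mean plus 3 SD in both duplicates, also active in the earlier TRPC4 screen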); conditions: HEK293 TRPC6, membrane potential fluorescence, at 10 µM; activation: active compounds read high; outcome: activation
# [12] = target: Short transient receptor potential channel 6 (Mus musculus) (UniProt Q61143); experiment: positive modulators of mouse TRPC6 channel – HEK293 cells, membrane potential dye, duplicate, selectivity assay for TRPC4 potentiator project, confirmation (AID 434952;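 active = compound raising the membrane signal above positive-control mean plus 3 SD in both repeats, and a primary screen hit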); conditions: HEK293 TRPC6, membrane potential dye fluorescence, at 10 µM, maximal acetylcholine added after compound; active compounds read high
# [13] = target: Short transient receptor potential channel 4 (Mus musculus) (UniProt Q9QUQ5); experiment: calcium flux activators in TRPC4/5HT1a cells, counter-screen for TRPC4 activator project, cell-based, second counter screen, HEK293 TRPC4/5HT1a, Fluo-4 (AID 434977;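 active = calcium signal rise above buffer-control mean plus 5 SD in both duplicates, and also a hit in the primary screen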;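 for activation: plate controls were assay buffer for no effect and maximal serotonin response for full effect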); conditions: Fluo-4 calcium flux, at 10 µM; active compounds read high
# [14] = serotonin-gated TRPC4 signal block – cell-based, second counter screen, HEK293 TRPC4/5HT1a, Fluo-4, counter-screen for TRPC4 inhibitor project, confirmation (AID 434978;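 active = primary screen active whose calcium signal fell more than 3 SD beyond the full-serotonin control mean in both duplicate plates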;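 note: serotonin given first at submaximal then at maximal dose after compound preincubation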); conditions: Fluo-4 calcium flux, at 10 µM, serotonin added to trigger calcium flux; active compounds read high
# [15] = system: TRPC4 (mouse), co-expressed with 5HT1a in HEK293; experiment: enhancement of serotonin-evoked TRPC4 response – cell-based, second counter screen, HEK293 TRPC4/5HT1a, Fluo-4, counter-screen for TRPC4 potentiator project, confirmation (AID 434979;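 active = signal rise over 3 SD above mean of control wells given weak agonist, in both repeats and first screen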); conditions: Fluo-4 calcium flux, at 10 µM, serotonin added at its EC20 dose; active compounds read high
# [16] = nonspecific calcium rise without TRPC4 – cell-based, HEK293 mu-opioid receptor line, counter-screen for TRPC4 activator project, confirmation (AID 449723;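 active = hit in primary screen, with calcium signal over 5 SD above buffer well mean in both duplicates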;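 note: counter screen cells carry the mu-opioid receptor alone and lack TRPC4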); conditions: HEK293 mu-opioid cells, Fluo-4 calcium fluorescence, at 10 µM; active compounds read high
# [17] = nonspecific potentiation of DAMGO calcium response – cell-based, HEK293 mu-opioid receptor line, counter-screen for TRPC4 allosteric potentiator project, confirmation (AID 449724;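 active = calcium signal rise more than 3 SD above the low-dose agonist control mean, in both duplicate plates and the primary screen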); conditions: HEK293 mu-opioid receptor cells, Fluo-4 calcium flux, at 10 µM, compound added before EC20 DAMGO stimulus; active compounds read high
# Short transient receptor potential channel 4 (Mus musculus), sequence (Q9QUQ5 whole entry, looked up): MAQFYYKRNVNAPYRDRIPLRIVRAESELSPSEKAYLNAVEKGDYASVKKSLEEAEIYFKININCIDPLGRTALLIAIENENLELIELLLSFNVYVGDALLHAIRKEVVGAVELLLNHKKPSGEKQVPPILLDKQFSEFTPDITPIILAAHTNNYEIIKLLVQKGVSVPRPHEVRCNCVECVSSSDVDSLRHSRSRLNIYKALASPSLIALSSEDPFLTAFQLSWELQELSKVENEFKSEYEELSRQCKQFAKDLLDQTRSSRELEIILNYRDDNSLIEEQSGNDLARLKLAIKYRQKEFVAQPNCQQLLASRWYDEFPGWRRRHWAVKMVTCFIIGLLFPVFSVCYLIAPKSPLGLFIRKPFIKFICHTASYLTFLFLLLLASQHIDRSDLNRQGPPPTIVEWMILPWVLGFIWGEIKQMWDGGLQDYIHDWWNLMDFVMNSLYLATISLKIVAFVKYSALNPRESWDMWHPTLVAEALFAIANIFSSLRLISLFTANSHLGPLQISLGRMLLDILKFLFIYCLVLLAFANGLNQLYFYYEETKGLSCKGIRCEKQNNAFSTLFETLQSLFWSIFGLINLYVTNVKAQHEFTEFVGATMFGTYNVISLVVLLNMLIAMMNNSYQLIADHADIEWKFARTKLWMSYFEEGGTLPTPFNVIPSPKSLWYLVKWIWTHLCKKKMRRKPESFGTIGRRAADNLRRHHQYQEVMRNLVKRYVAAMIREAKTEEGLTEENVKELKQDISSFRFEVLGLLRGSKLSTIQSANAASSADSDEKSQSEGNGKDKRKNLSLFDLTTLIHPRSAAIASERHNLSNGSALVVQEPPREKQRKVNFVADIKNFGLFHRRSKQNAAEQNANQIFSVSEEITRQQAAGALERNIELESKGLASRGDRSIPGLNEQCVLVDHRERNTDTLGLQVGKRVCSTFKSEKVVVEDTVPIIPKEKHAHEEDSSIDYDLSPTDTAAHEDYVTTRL
# Short transient receptor potential channel 6 (Mus musculus), sequence (Q61143 whole entry, looked up): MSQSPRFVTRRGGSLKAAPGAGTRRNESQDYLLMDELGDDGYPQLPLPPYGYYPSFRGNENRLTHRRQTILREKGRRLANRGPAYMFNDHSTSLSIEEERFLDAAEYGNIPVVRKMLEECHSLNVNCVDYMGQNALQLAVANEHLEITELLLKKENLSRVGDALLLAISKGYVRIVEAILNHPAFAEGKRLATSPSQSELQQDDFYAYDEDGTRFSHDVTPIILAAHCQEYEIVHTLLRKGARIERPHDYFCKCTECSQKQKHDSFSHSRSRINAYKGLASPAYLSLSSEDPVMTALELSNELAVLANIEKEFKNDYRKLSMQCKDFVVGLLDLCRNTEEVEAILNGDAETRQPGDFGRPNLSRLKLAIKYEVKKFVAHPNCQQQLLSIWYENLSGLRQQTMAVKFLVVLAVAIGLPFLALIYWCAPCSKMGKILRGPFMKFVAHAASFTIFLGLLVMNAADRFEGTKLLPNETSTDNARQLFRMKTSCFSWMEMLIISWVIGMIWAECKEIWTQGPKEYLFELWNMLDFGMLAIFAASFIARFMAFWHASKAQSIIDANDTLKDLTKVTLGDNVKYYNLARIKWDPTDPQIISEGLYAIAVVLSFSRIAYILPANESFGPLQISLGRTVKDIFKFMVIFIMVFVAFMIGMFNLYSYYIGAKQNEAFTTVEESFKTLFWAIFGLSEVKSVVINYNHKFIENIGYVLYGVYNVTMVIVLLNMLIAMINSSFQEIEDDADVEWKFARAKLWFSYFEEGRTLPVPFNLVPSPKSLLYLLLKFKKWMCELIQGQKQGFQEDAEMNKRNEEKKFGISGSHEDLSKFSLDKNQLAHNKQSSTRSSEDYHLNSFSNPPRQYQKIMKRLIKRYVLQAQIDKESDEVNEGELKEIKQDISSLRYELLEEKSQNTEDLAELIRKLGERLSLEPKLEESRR
smiles,measurement,setting,value
CSc1ccc(/C=N\NC(=O)CC(=O)NC(C)C)cc1,outcome,[1],inactive
same,outcome,[2],inactive
same,outcome,[3],inactive
same,outcome,[4],inactive
same,outcome,[5],inactive
same,outcome,[6],inactive
same,outcome,[7],inactive
same,outcome,[8],inactive
same,outcome,[9],inactive
same,outcome,[10],inactive
same,outcome,[11],inactive
same,outcome,[12],inactive
same,outcome,[13],inactive
same,outcome,[14],inactive
same,outcome,[15],inactive
same,outcome,[16],inactive
same,outcome,[17],inactive
Cc1ccc(C)n1-c1nnc(N2CCC(C(=O)NCCCN3CC(C)CC(C)C3)CC2)s1 (centres undefined),activation,[1],67% (active)
same,outcome,[2],inactive
same,outcome,[3],inactive
same,outcome,[4],inactive
same,outcome,[5],inactive
same,outcome,[6],inactive
same,outcome,[7],inactive
same,outcome,[8],inactive
same,outcome,[9],inactive
same,outcome,[10],inactive
same,outcome,[11],inactive
same,outcome,[12],inactive
same,activation,[13],20.3% (active)
same,outcome,[14],inactive
same,outcome,[15],inactive
same,outcome,[16],inactive
same,outcome,[17],inactive
Cc1ccc(C(=O)NNC(=O)C2CSC3(C)CCC(=O)N23)cc1 (centres undefined),outcome,[1],inactive
same,outcome,[2],inactive
same,outcome,[3],inactive
same,outcome,[4],inactive
same,outcome,[5],inactive
same,outcome,[6],inactive
same,outcome,[7],inactive
same,outcome,[8],inactive
same,outcome,[9],inactive
same,outcome,[10],inactive
same,outcome,[11],inactive
same,outcome,[12],inactive
same,outcome,[13],inactive
same,outcome,[14],inactive
same,potentiation,[15],7.03% (active)
same,outcome,[16],inactive
same,outcome,[17],inactive
CCOC(=O)c1ccc(NC(=S)N2CCSC2c2ccc(Cl)cc2)cc1 (centres undefined),outcome,[1],inactive
same,outcome,[2],inactive
same,outcome,[3],inactive
same,potentiation,[4],21% (active)
same,outcome,[5],inactive
same,outcome,[6],inactive
same,outcome,[7],inactive
same,outcome,[8],inactive
same,outcome,[9],inactive
same,outcome,[10],inactive
same,outcome,[11],inactive
same,outcome,[12],inactive
same,outcome,[13],inactive
same,outcome,[14],inactive
same,potentiation,[15],26.4% (active)
same,outcome,[16],inactive
same,outcome,[17],inactive
CCCSc1nc(C)cc(C)c1S(=O)(=O)c1ccccc1C,outcome,[1],inactive
same,outcome,[2],inactive
same,outcome,[3],inactive
same,outcome,[4],inactive
same,outcome,[5],inactive
same,outcome,[6],inactive
same,outcome,[7],inactive
same,outcome,[8],inactive
same,outcome,[9],inactive
same,outcome,[10],inactive
same,outcome,[11],inactive
same,outcome,[12],inactive
same,outcome,[13],inactive
same,outcome,[14],inactive
same,outcome,[15],inactive
same,outcome,[16],inactive
same,outcome,[17],inactive
Cn1c(SCCOc2ccccc2F)nc2ccccc2c1=O,outcome,[1],inactive
same,outcome,[2],inactive
same,outcome,[3],inactive
same,potentiation,[4],10% (active)
same,outcome,[5],inactive
same,outcome,[6],inactive
same,outcome,[7],inactive
same,outcome,[8],inactive
same,outcome,[9],inactive
same,outcome,[10],inactive
same,outcome,[11],inactive
same,outcome,[12],inactive
same,outcome,[13],inactive
same,outcome,[14],inactive
same,outcome,[15],inactive
same,outcome,[16],inactive
same,outcome,[17],inactive
Cc1cc(Nc2ccc3c(c2)OCCO3)c2cccc(C)c2n1,outcome,[1],inactive
same,outcome,[2],inactive
same,outcome,[3],inactive
same,outcome,[4],inactive
same,outcome,[5],inactive
same,outcome,[6],inactive
same,outcome,[7],inactive
same,outcome,[8],inactive
same,outcome,[9],inactive
same,outcome,[10],inactive
same,outcome,[11],inactive
same,outcome,[12],inactive
same,outcome,[13],inactive
same,outcome,[14],inactive
same,outcome,[15],inactive
same,outcome,[16],inactive
same,outcome,[17],inactive
